Measured values: PubChem BioAssay (NCATS)
Records with an inconclusive call do not appear. A call without a number means that no potency is given here. Calls of active or inactive are those of the source. Calls come from the whole dose curve; as a rule, active = well fitted inhibition curve with a large enough effect; inconclusive = small, poorly fitted or top-dose-only effect; inactive = no such curve, though single readings can be large or run the other way.

What was measured:
[1] = system: Zika virus NS2B-NS3 protease (unlinked complex); test: Primary screen GU Rhodamine qHTS for Zika virus inhibitors: Unlinked NS2B-NS3 protease assay (AID 1347159); note: nearly all actives have a fitted effect of over 60% in size
Summary of the method: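 A qHTS format was used, with compound concentrations ranging up to 114 microM. Each compound was preincubated with 25 nM NS2B-NS3 protease, and the substrate was then added at 1.5 microM. Curves were fitted with a 4-parameter Hill model.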

[2] = system: Zika virus NS2B-NS3 protease (linked construct); test: Primary screen NINDS Rhodamine qHTS for Zika virus inhibitors (AID 1347160); note: nearly all actives have a fitted effect of over 55% in size
Summary of the method: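 Kinetic fluorescence (Ex 480 nm, Em 540 nm) over 15 min with 1.5 microM Rhodamine110 peptide and 25 nM linked protease.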

| Structure (SMILES) | Potency [1] | Potency [2] |
| --- | --- | --- |
| Oc1ccc(CC2NCCc3cc(O)c(O)cc32)cc1 (centres undefined) | inactive | inactive |
| COc1ccc(CCC(=O)O)c(O[C@@H]2O[C@H](CO)[C@@H](O)[C@H](O)[C@H]2O)c1 | inactive | inactive |
| CC1(C)CC[C@]2(C(=O)O[C@@H]3O[C@H](CO)[C@@H](O)[C@H](O)[C@H]3O)[C@H](O)C[C@]3(C)C(=CCC4[C@@]5(C)CC[C@H](O[C@@H]6OC[C@@H](O)[C@H](O)[C@H]6O)[C@@](C)(C(=O)O)C5CC[C@]43C)[C@@H]2C1 (some centres undefined) | inactive | inactive |
| CC(=O)NC1CC(=O)C23C(=O)NC(Cc4c[nH]c5ccccc45)C2C(C)=C(C)C(O)C3/C=C/CC(C)/C=C(/C)C(O)C1O (centres undefined) | inactive | inactive |
| Cc1ccc(-n2nc(C(C)(C)C)cc2NC(=O)Nc2cc(COc3cccnc3)[nH]n2)cc1 | inactive | inactive |
| C=CC(C)(CC/C=C(\C)C(=O)OC)OC1OC(COC(=O)CC(C)(O)CC(=O)O)C(O)C(O)C1O (centres undefined) | inactive | inactive |
| CCOc1ncc(S(=O)(=O)N2CCN(CC)CC2)cc1-c1nc2c(CC)n(CCOC)nc2c(=O)[nH]1 | inactive | inactive |
| CC1=CCC2C(C)(C)CCCC2(C)C1CC12OC1C(O)C(CO)=CC2O (centres undefined) | inactive | inactive |
| C=CC(C)(O)CC/C=C(\C)C(=O)O[C@@H]1[C@@H](O)[C@H](OC(C)(C=C)CC/C=C(\C)C(=O)O[C@@H]2O[C@H](CO)[C@@H](O)[C@H](O)[C@H]2O)O[C@H](CO)[C@H]1OC(=O)/C(C)=C/CCC(C)(O)C=C (some centres undefined) | inactive | inactive |
| C=C1C[C@]23C[C@H]1CC[C@H]2[C@]1(C)CC[C@H](O)[C@@](C)(C(=O)O)[C@H]1[C@@H]3C(=O)O | inactive | inactive |
| C[C@@H]1O[C@@H](O[C@H]2[C@H](O)[C@@H](O)[C@H](OC[C@H]3O[C@@H](OC(=O)[C@]45CCC(C)(C)C[C@H]4C4=CCC6[C@@]7(C)C[C@@H](O)[C@H](O)[C@@](C)(CO)C7[C@H](O)C[C@@]6(C)[C@]4(C)CC5)[C@H](O)[C@@H](O)[C@@H]3O)O[C@@H]2CO)[C@H](O)[C@H](O)[C@H]1O (some centres undefined) | inactive | inactive |
| CCC(=O)OCC(=O)[C@@]1(OC(=O)CC)[C@@H](C)C[C@H]2[C@@H]3CCC4=CC(=O)C=C[C@]4(C)[C@@]3(F)[C@@H](O)C[C@@]21C | inactive | inactive |
| COc1c2c(c(C)c3c1C(=O)OC3)OC1(C)CC(O)C34OC(OC)(CC(O)C3(C)C1C2)OC4(C)C (centres undefined) | inactive | inactive |
| CC1=CC2=C(C)C(=O)[C@](C)(O)[C@H](O)C2=CO1 | inactive | inactive |
| Cc1cn2cc(CC(=O)N3CCC4(CC3)CN(Cc3ccc(-n5nccn5)cc3Cl)C4)nc2s1 | inactive | inactive |
| COc1cc(/C=C/C(=O)O)ccc1O[C@@H]1O[C@H](CO)[C@@H](O)[C@H](O)[C@H]1O[C@@H]1OC[C@](O)(CO)[C@H]1O | inactive | inactive |
| CC(C)C(NC(=O)c1ccc(O)cc1)C(=O)N1CCCC1C(=O)Nc1c(O)cccc1C(=O)O (centres undefined) | inactive | inactive |
